Most compounds without a hit are left out; they make up all but 10% or so of the library.
ELG1 repair inh: blocks ELG1-dependent DNA repair in HEK293T cells; actives 2.3% (n = 330,000); Potency, µM (titrated, usually from 46.1 µM), inactives show at the top dose activity change, negative = inhibition, actives largely listed as inhibitors; HEK293T ELG1-luciferase reporter, luminescence, 16 h; DNA damage induced by 5-fluorouridine; note: % is set by controls: 0 for no effect and ±100 for the full control effect; nearly all actives have a fitted effect of over 55% in size
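5-Fluorouridine DNA damage + compound/DMSO, 2,000 cells/well, 16 h, 37 °C/5% CO2. ONE-Glo, 30 min RT, luminescence. Readout = decrease in reporter signal.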
RORg inh: ROR gamma (mouse) transcription inhibition; P51450; Drosophila S2 Gal4-RORgamma UAS-luciferase reporter, 20 h; Potency, µM (top dose mostly 53.6 µM), without a hit: top-dose activity change, negative = inhibition, actives largely listed as inhibitors; actives 5.4% (n = 310,000); AID 2551; note: % is set by controls: 0 for no effect and ±100 for the full control effect; nearly all actives have a fitted effect of over 60% in size
Target sequence (P51450 whole entry, looked up, the tested form may be a part): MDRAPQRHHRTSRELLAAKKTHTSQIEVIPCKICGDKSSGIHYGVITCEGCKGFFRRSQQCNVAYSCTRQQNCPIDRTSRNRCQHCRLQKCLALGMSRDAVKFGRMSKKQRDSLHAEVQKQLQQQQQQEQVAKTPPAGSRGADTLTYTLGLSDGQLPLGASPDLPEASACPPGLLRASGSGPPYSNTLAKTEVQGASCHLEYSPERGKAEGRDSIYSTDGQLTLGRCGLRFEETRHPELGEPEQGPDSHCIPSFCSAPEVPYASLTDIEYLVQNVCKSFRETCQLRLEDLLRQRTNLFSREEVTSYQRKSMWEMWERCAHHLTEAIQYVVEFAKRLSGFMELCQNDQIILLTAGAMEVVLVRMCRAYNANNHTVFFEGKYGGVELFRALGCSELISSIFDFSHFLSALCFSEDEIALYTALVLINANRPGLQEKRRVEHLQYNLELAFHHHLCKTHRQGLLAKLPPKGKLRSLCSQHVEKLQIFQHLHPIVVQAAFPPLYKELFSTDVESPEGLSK
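ROR gamma transcriptional activity was tracked as Gal4-UAS luciferase output in stably transfected Drosophila Schneider cells, with compound added 1 hr before 700 uM copper sulfate induction and a 20 hr ambient-temperature incubation.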
SW480 rerep: DNA re-replication induction in SW480 cells | SW480 DNA re-replication, Hoechst DNA content imaging, 48 h | Potency, µM (titrated, usually from 46.1 µM), for inactives: at the top dose re-replication activation, hits mostly activators | actives 1.8% (n = 340,000) | AID 624297; note: % of control where 0% means no effect; nearly all actives have a fitted effect of over 55% in size
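Treated cells incubate 48 hr (37 C, 5% CO2), are stained 40 min with Hoechst, and nuclear fluorescence is enumerated; a rise in nuclei with high DNA signal marks re-replication.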
VP16 counter: Gal4-VP16 reporter inhibition counter-screen | Potency, µM (titrated, usually from 53.6 µM), inactives show at the highest dose activity, negative = inhibition, hits mostly inhibitors | actives 3.5% (n = 310,000) | Drosophila S2 Gal4-VP16 UAS-luciferase, luminescence, 20 h | AID 2546;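 note: Gal4-VP16 expression switched on by copper sulfate through the metallothionein promoter; % is set by controls: 0 for no effect and ±100 for the full control effect; nearly all actives have a fitted effect of over 50% in size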
MCF10A rerep: induces DNA re-replication in MCF 10a normal breast cells | MCF 10A DNA re-replication, Hoechst nuclear intensity, 48 h | Potency, µM (titrated, usually from 46.1 µM), without a hit: at the highest dose activity, positive = re-replication, hits mostly activators | actives 2.9% (n = 350,000); note: % of control where 0% means no effect; nearly all actives have a fitted effect of over 50% in size
An asterisk follows results filed as active; ? = inconclusive; nt = no result given; [ ] = dose if it differs, or a comment. Calls come from the whole dose curve; as a rule, active = well fitted curve in the direction sought with a large enough effect; inconclusive = small, poorly fitted or top-dose-only effect, or another doubt; inactive = no such curve, though single readings can be large; an effect the other way counts as inactive or inconclusive. Potency is the fitted concentration of half-maximal effect.

SMILES | ELG1 repair inh | RORg inh | SW480 rerep | VP16 counter | MCF10A rerep
CCOc1ccc(-c2cc(CCCC(=O)Nc3cccc(OC)c3)no2)cc1 | ? | 0.13µM* | ? | ? | ?
Cc1ccccc1C(=O)/C(C#N)=N/Nc1c(C)n(C)n(-c2ccccc2)c1=O | -6% | 8.9µM* | ? | 20µM* | -4%
COc1ccc(S(=O)(=O)N2CCOCC2)cc1NC(=O)Cc1ccc2c(c1)OCCO2 | 4% | nt | -2% | nt | -6%
CCC1(C)Cc2ccccc2C(=S)N1 (stereo not given) | -1% | 8.9µM* | -8% | ? | -2%
CCOC(=O)C(=CNc1ccc(NC2=NCC(C)S2)cc1)C(=O)OCC (stereo not given) | 6.5µM* | 0% | 1% | -2% | 5%
CC(C)(C)C(=O)NCCCc1ccccc1 | 15% | -11% | -2% | 2% | 9%
CC(=O)N1CCN(c2ccc(NCc3ccc(-c4ccc(Br)cc4)o3)cc2)CC1 | -7% | nt | 13µM* | nt | 23µM*
COCc1c(C(=O)N2CCN(S(=O)(=O)c3ccccc3Cl)CC2)oc2ccccc12 | 10µM* | nt | 1% | nt | 1%
COc1ccc(C)cc1N(CC(=O)N1CCc2ccccc2C1)S(C)(=O)=O | -14% | 16% | -2% | 7% | 6%
Cc1ccccc1OCC(=O)Nc1sc2c(c1C#N)CC(C)(C)NC2(C)C | -13% | -35% | ? | ? | 21µM*
COc1cc(-c2nnc(NC(=O)c3ccc(S(=O)(=O)N4CCOCC4)cc3)o2)cc(OC)c1OC | 25% | ? | nt | ? | nt
O=C(OCC1CO1)C1CCCCC1C(=O)OCC1CO1 (stereo not given) | nt | 26% | nt | 1% | nt
S=c1[nH]c(-c2ccccc2)cn1/N=C/c1cccs1 | ? | ? | 14% | ? | ?
Cc1cc(NC(=O)c2ccccc2F)on1 | ? | -21% | 21µM* | -8% | 3%
Cc1cccc(-n2ncc3c(NCc4ccccc4)ncnc32)c1 | ? | ? | 16µM* | ? | 6.5µM*
CSC1=NC(C)(C)C=C(/C=C/c2ccc(Cl)cc2)N1 | -13% | ? | 0.65µM* | ? | 16µM*
COc1ccccc1/C=C/C=N/n1c(-c2ccc(F)cc2)n[nH]c1=S | -18% | 2µM* | -2% | -8% | 11%
OCC1(CCOc2ccccc2)CCN(CC2=Cc3cc(Cl)ccc3OC2)CC1 | -14% | -26% | ? | ? | ?
OCCN1CCN(CC/C=C2/c3ccccc3Sc3ccc(Cl)cc32)CC1 | 11% | nt | 29% | nt | 4.6µM*
Cc1nn(CCc2n[nH]c(=S)n2-c2ccc(F)cc2)c(C)c1[N+](=O)[O-] | ? | ? | 0% | -6% | -2%
Cn1c(=O)c(=O)n(C)c2cc([N+](=O)[O-])c([N+](=O)[O-])cc21 | ? | 7.9µM* | 8% | ? | ?
NCCC[C@@H](CC(=O)N[C@@H]1CCCC[C@H]1C(=O)N[C@H](CC(=O)N[C@@H](CCC(=O)O)CC(=O)O)Cc1c[nH]c2ccccc12)NC(=O)C[C@H](Cc1c[nH]c2ccccc12)NC(=O)[C@@H]1CNCC[C@H]1N | nt | 17% | nt | 3% | nt
O=[N+]([O-])c1ccc(-c2ccc(/C=N/Nc3nc(NCc4ccccc4)nc(N4CCOCC4)n3)o2)cc1 | ? | 13µM* | 9.2µM* | ? | 7.3µM*
Cc1ccc(/C=N/NC(=S)NC2CCS(=O)(=O)C2)cc1 (stereo not given) | -3% | 7.9µM* | ? | 5µM* | -1%
O=C(CCCCC(=O)OCC1COCO1)OCC1COCO1 (stereo not given) | nt | nt | -11% | nt | -4%
SMILES | ELG1 repair inh | RORg inh | SW480 rerep | VP16 counter | MCF10A rerep
COC(=O)c1ccc(C(=O)NC(=S)Nc2nc3c(s2)CCCC3)cc1 | ? | 2.2µM* | 11% | 7.1µM* | ?
C=CCN=C1SCC(=O)N1S(=O)(=O)c1ccc(C)cc1 | 14% | -9% | -4% | 2% | -1%
Cc1cc2cc(CN(Cc3ccco3)C(=O)NCc3ccccc3)c(=O)[nH]c2cc1C | ? | 44% | 0% | -3% | -6%
COC(=O)c1cc(-c2ccc(Br)cc2)on1 | 3% | -1% | -2% | -3% | 1%
Cc1ccc(C)c(N2CCN(C(=O)CN(C)S(=O)(=O)c3ccc4c(c3)CCC(=O)N4)CC2)c1 | 23µM* | 2% | -8% | 2% | 8%
Cc1ccsc1/C=N/Nc1cccc(C(=O)O)c1 | ? | ? | -2% | ? | 1%
O=C(NCCCn1ccnc1)c1nn2c(C(F)(F)F)cc(-c3ccccc3)nc2c1Cl | -8% | -1% | 6.5µM* | 8% | -1%
COC(=O)c1nn(-c2ccc(OC)cc2)c(=O)c2c(N)sc(C)c12 | 20% | -1% | 29µM* | -6% | -4%
CCCCCCN(C(=O)CCCCCN1C(=O)NC(c2ccc(-c3ccccc3)cc2)C(C(=O)OCc2ccccc2)=C1C)C(C(=O)NCCCC)c1ccc(O)c(C(=O)OC)c1 (stereo not given) | 12% | 0% | nt | 8% | nt
O=C(NCc1nnc2c(C(F)(F)F)cc(Cl)cn12)C1CCCC1 | 1% | 3% | 29% | 4% | 1%
Cc1c(C(=O)N2CCC(C)CC2)oc2ccc3c(c12)C(O)CC1(CCCCC1)O3 (stereo not given) | 10% | 9% | ? | 0% | ?
CCOc1ccccc1C(=O)Nc1ccccc1-c1ccccc1 | -17% | 21% | 14% | -4% | 21µM*
CC(=O)CSc1nsc(SCC(C)=O)c1C#N | -3% | ? | -3% | ? | 1%
COC(=O)C(CN)c1c[nH]c2ccc(OC)cc12 (stereo not given) | nt | 3% | -1% | 5% | 3%
Cn1c(=O)c(-c2cc(F)cc(F)c2)nc2cnc(Oc3cccc(Cl)c3)nc21 | nt | -15% | nt | 11% | nt
C=CCNC(=S)NNC(=O)C(CCC(C)C)CC(C)(C)O (stereo not given) | 0% | 14µM* | ? | ? | ?
CCOC(=O)C1CCN(C(=O)C(CC)c2ccccc2)CC1 (stereo not given) | 0% | 4% | 18µM* | 2%[10 µM] | -2%
CCOc1cc(C(=S)N2CCCC2)ccc1OCC(=O)Nc1c(C)cc(C)cc1C | 21µM* | 37% | -1% | 19% | -8%
O=C(COc1ccccc1Cl)NC(=S)Nc1ccccc1N1CCCC1 | 0% | 5.6µM* | ? | 7.9µM* | ?
COCCNC(=O)c1c(N)n(CCCn2ccnc2)c2nc3ccccc3nc12 | ? | 11% | ? | -21% | 12µM*
CCN(c1ccccc1)S(=O)(=O)c1ccc(N2CCN(c3ccc(O)cc3)CC2)nc1 | ? | nt | ? | nt | 18µM*
CCOC(=O)c1c(SC)[nH]c2c(Cl)cccc2c1=O | -10% | -7% | -22% | -2% | -2%
